# Laboratory results reported in PubChem BioAssay AID720690 (Broad Institute, 2013).
# Results with a measured potency or affinity are listed apart. Calls of active or inactive are those of the source.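 The calls were made as follows: active = every repeat run showing a signal drop whose fitted half-maximal concentration is at most twice the top tested concentration; inconclusive = repeat runs disagree, or flat partial drop, or poor fit; inactive = the rest.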
# Test: general mammalian cell viability loss – activator set, cherry-pick, cytotoxicity control for miR-122 modulator project, dose response (AID 720690)
# Details: HEK293T viability, CellTiter-Glo luminescence, 48 h; series mostly up to 26 µM
row,SMILES,outcome
1,COc1ccc(C2SCC(=O)Nc3c2c(=O)[nH]n3C2CCCCCC2)cc1 (centres undefined),inactive
2,O=C(c1ccco1)c1cn(Cc2ccccc2Cl)c2ccccc12,inactive
3,COc1ccc2c(c1)c(CCN)c(C)n2Cc1ccccc1,inactive
4,O=C1NC(=O)N(CCC2=CCCCC2)C(=O)/C1=C\c1cccs1,inactive
